In ChEMBL document CHEMBL3988442, “University of Dundee, Small-Polar-MMV Screening Library” (2021):
Screen size: about 69,000 compounds; about 420 (0.61%) showed an effect of 50% or more. The entries come from a sample that favours strong results as a whole.

biological target: T1, Histidine--tRNA ligase (Leishmania infantum) (UniProt A4I591); test: Leishmania infantum Histidine tRNA synthetase (LdHisRS); format: functional; design: scale not given: in the data most compounds retested in dose-response had high values; conditions: 30 µM
T1 sequence (whole entry): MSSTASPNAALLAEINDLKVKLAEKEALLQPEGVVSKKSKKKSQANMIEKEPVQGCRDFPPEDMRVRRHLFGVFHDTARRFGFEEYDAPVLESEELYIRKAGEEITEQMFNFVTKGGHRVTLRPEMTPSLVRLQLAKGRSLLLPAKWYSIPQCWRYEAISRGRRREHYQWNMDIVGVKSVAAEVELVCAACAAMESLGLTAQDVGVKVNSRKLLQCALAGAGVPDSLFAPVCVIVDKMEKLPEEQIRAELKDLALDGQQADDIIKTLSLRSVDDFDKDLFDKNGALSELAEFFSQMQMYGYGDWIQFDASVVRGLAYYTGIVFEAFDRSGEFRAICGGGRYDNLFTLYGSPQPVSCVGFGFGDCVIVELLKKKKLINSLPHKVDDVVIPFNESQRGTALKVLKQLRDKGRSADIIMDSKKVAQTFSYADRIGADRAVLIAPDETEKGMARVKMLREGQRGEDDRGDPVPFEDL

Structure (SMILES) | Percent Effect
COc1ccc(C2CCCN2c2nnc(C)s2)c(OC)c1 (configuration not stated) | 6.25%
Cc1nc2c(c(N3CCN(c4ncccc4C(N)=O)CC3)n1)CCNC2 | 12.9%
CN(C)C(=O)Cc1ccccc1NCc1cccc2cccnc12 | 13.6%
COc1ccccc1C1CC(=O)Nc2c1c(=O)[nH]n2C1CCCC1 (configuration not stated) | 14.3%
C=Cc1cccc(CN2C[C@H]3CC[C@@H]2CN(Cc2c(C)noc2C)C3)c1 | 27.4%
CCOc1ccc(C(=O)N2C[C@H]3CC[C@@H]2CN(C)C3)cc1OCC | 15.1%
O=C(c1ccc2nccnc2c1)N1CCN(CCO)[C@@H]2CS(=O)(=O)C[C@@H]21 | 3.97%
CN(C)S(=O)(=O)N1C[C@H]2CCC[C@@]2(COCc2ccccn2)C1 | -17.6%
CNc1nc2c(s1)C(c1ccc(Cl)cc1Cl)CC(=O)N2 (configuration not stated) | 62.5%
Cn1cc(NS(=O)(=O)c2ccc(F)c(F)c2)ccc1=O | 47.3%
Cc1nnc([C@]23COC[C@H]2CN(Cc2cnn(C)c2)C3)o1 | 27.4%
Cn1cccc1C(=O)N1CCO[C@@H]2CN(Cc3ccco3)C[C@@H]2C1 | 11.8%
Cc1cccc(CN2C(=O)CC[C@@H]3[C@H]2CCN3Cc2ccc(C)s2)n1 | 8.03%
COc1cc(C#N)ccc1OC12CCCN(CC1)C2 (configuration not stated) | 23.1%
Cc1ccc(CN2CC[C@H]3C(=O)N(Cc4cccnc4)CCO[C@H]3C2)o1 | 5.88%
O=C(Nc1cnccn1)[C@@H]1COC[C@H]2CN(C3CCC3)C[C@H]21 | 12.3%
Cc1cc(C)n(CCCn2cncc2-c2ccc3c(c2)CC(C)N3C)n1 (configuration not stated) | 64.4%
CCCN(CCC)C(=O)c1cnn(C)c1C | -4%
Cc1cn2nc(N(C)C3CCCN(c4cccnn4)C3)sc2n1 (configuration not stated) | 65.5%
NC(=O)CN(Cc1ccc(Br)cc1)C(=O)c1ccccn1 | 7.29%
O=S(=O)(c1cccs1)N1CC[C@H]2[C@H]1CCN2c1ncccn1 | 11.7%
CN(Cc1ccsc1)C(=O)Nc1ccc(S(=O)(=O)N(C)C)cc1 | -30.3%
c1ccc2c(c1)CCN(c1nc(-c3ccncc3)nc3c1CCNC3)C2 | 101%

Structure (SMILES) | Percent Effect
CN(C)c1nccc(NCc2cc(-c3ccco3)n[nH]2)n1 | 34.3%
CNC(=O)CN1CC[C@H]2CN(C(=O)c3ccccc3F)C[C@H]2C1 | 16.7%
CCn1nc2c(cc1=O)CN(Cc1nnc(C3CC3)o1)CC2 | 22.6%
NC(=O)C1=NC2=NS(=O)(=O)c3ccccc3N2N1Cc1ccc(Cl)cc1 | 58.1%
O=C(Nc1ccccc1Cl)N1CCN(CC2CC2)[C@@H]2CS(=O)(=O)C[C@@H]21 | 8.2%
NCc1ccnc(Oc2ccccc2)c1 | 59%
O=C(c1ccc(F)cc1)N1C[C@@H]2CCN(c3cccnc3)C[C@@H]2C1 | 20.6%
O=C(O)c1c[nH]c2cc(NS(=O)(=O)c3cccc(F)c3F)ccc12 | 36.5%
Cc1nnc(NCc2ccccc2Cl)c(C#N)c1C | 52.3%
Cn1cc(NS(=O)(=O)c2ccc3c(c2)CCCC3)ccc1=O | 41.8%
CC(C)NC(=O)N1CC[C@H]2N(C)CC[C@@]2(C(=O)Nc2cccnc2)CC1 | 9.91%
CC1CCCN(Cc2coc(-c3cccc(F)c3)n2)C1 (configuration not stated) | 13.7%
Nc1nc(N2CCCC(COc3ccc(F)cc3)C2)c2nc[nH]c2n1 (configuration not stated) | 81.9%
COc1cc(N2C[C@@H]3COC[C@]3(C(=O)NCc3ccccn3)C2)ncn1 | 5.26%
Cc1ccc(C)n1-c1ccc(C(=O)NCCNc2ncccn2)cc1 | 53%
Cn1cc(NC(=O)C2CC(c3ccccc3)C2)ccc1=O (configuration not stated) | 71.3%
CCN(Cc1cccc2c1OCO2)CC1CCCO1 (configuration not stated) | 20%
Cc1cccc(CN2C(=O)CO[C@@H]3CN(CCO)C[C@H]32)c1 | 15.4%
Cc1noc(C)c1CC(=O)N1CCC(Nc2cccnn2)CC1 | 12.5%
NC(=O)c1ccc(N2CCCCC2)c(NC(=O)c2ccc(Br)cc2)c1 | 20.4%
CCOc1cccc(C2CC(=O)NCc3nc(N4CCCC4)sc32)c1 (configuration not stated) | 24.7%
CC(C)CS(=O)(=O)N1C[C@H]2C[C@H](C(=O)NCc3ccccc3)[C@@H](C1)O2 | 5.83%
CCc1ccccc1OCCN(C)C(=O)CN1CCCC1 | 22.2%

Structure (SMILES) | Percent Effect
CN1C(=O)[C@H]2CC[C@@H]1CN(C(=O)Nc1ccccc1C(F)(F)F)C2 | 7.84%
COC[C@]12COC[C@H]1CN(Cc1ccc3c(c1)OCO3)C2 | 1.98%
CN(C)C[C@H]1OC[C@@H]2CCN(S(=O)(=O)c3ccc(F)cc3)C[C@@H]21 | -4.59%
O=C(NC1CC1)[C@H]1COC[C@H]2CN(c3ncc(F)cn3)C[C@H]21 | 12%
c1ccc(Cc2noc(CN3CCc4cncnc4C3)n2)cc1 | 43%
OCCNc1cc(-c2nccnc2N2CCCC2)c2cc[nH]c2n1 | 62.8%
Cc1cc2n(n1)CCN(c1nc(N(C)C)nc3c1CCNC3)C2 | 36.7%
CN(C)C(=O)CCCn1ccc(NC(=O)NCc2cccc(F)c2)n1 | 2.08%
Cc1ccc(S(=O)(=O)N[C@H](CO)C(C)C)cc1N(C)C | 53%
Cn1cc(NC(=O)N2CCC(c3ccccc3)CC2)ccc1=O | 102%
CCn1nc2c(cc1=O)CN(CC(=O)N(C)c1nccs1)CC2 | 5.56%
Cc1nnc(NCC(c2cccs2)N2CCCC2)c(C#N)c1C (configuration not stated) | 32.9%
CN(C)C(=O)N1C[C@@H](C(=O)NCc2ccco2)C[C@H]2OCC[C@H]21 | 0%
O=C1O[C@@H]2CN(Cc3ccncc3)C[C@@H]2N1CCCN1CCOCC1 | -6.67%
CC(C)CC(=O)N1CC[C@@H]2[C@H](CC1)N(S(C)(=O)=O)CCS2(=O)=O | 19.2%
CN(C)C(=O)N1C[C@@H]2CCCO[C@@H]2[C@H](N(C)Cc2ccco2)C1 | 11.4%
Cc1ccc(N2CC[C@@H]3O[C@@H](COCc4cccnc4)CC[C@@H]32)nn1 | 13.2%
COCCN(Cc1ccoc1)C(=O)c1ccccn1 | 16.4%
O=C1CCC(C(=O)Nc2ccc(=O)n(Cc3ccccc3Cl)c2)N1 (configuration not stated) | 20.5%
COCC(=O)N1CC[C@@H]2CN(Cc3cccc(Cl)c3)S(=O)(=O)[C@@H]2CC1 | 3.77%
CCc1ncc2c(n1)CN(Cc1nnc(Cc3ccccc3)o1)CC2 | 31.2%
CC(=O)c1ccc(C(=O)N2C[C@@H]3CC[C@H](C2)N(CC2CCC2)C3)s1 | 19.2%
CN1CCCc2cc(-c3cncn3CCNC3CCS(=O)(=O)C3)ccc21 (configuration not stated) | 26.8%

Structure (SMILES) | Percent Effect
Cc1ncsc1CN1C[C@@H]2CN(S(C)(=O)=O)CCO[C@@H]2C1 | 20%
O=C(Nc1cccnc1)[C@H]1C[C@@H]2CN(Cc3ccc(F)cc3)C[C@H]1O2 | 10%
NCCc1cccc(CN2CCN(c3cccc(Cl)c3)C(=O)C2)c1 | 14.8%
CCc1cnc(N2C[C@H](OCc3csc(C)n3)[C@H]3COC[C@H]32)nc1 | 20.7%
Cc1cc(=O)n(C)cc1NC(=O)Cc1cccc(Cl)c1 | 107%
COCCCN1C(=O)CC[C@H]2CN(Cc3ncc[nH]3)CC[C@H]21 | -49.3%
CN1[C@H]2CC[C@@H]1CN(C(=O)c1nnc3n1CCCC3)CC2 | 8.89%
COCCN(C)C(=O)Cn1cccc(OC)c1=O | 105%
c1ccc(-c2noc(CNC3CCCN(c4cccnn4)C3)n2)nc1 (configuration not stated) | 67.7%
CN(C)C(=O)CN1C[C@@H]2CC[C@H](C1)N(Cc1cc(F)ccc1F)C2 | 1.91%
c1ccc2c(c1)CCN(c1ncnc3sc4c(c13)CCNC4)C2 | 15.1%
Cc1nc(CN2CCc3nn(C)c(=O)cc3C2)oc1C | 14.9%
c1ccc(O[C@H]2C[C@@H]3CN(Cc4cnccn4)C[C@@H]3C2)cc1 | 15.9%
CN1C[C@@H](F)[C@@H](OCc2nc3ccc(C#N)cc3[nH]2)C1 | 25%
Cc1noc(C)c1C(=O)N1CCC(Nc2cccnn2)CC1 | 60.5%
Cc1ccn(C)c(=O)c1NC(=O)N(C)Cc1cccc(OC(C)C)c1 | 77.5%
Cc1cc(-c2cnc(C)nc2CN(C)C(=O)c2ccccn2)on1 | 2.07%
Cn1nc2c(cc1=O)CN(Cc1nnc(-c3ccc(F)cc3)o1)CC2 | 78.7%
CC(=O)NCC1CCN(c2cc(C)nc(-c3ccncc3)n2)CC1 | 59.8%
CC(=O)N1CCO[C@@H]2CN(Cc3ccccc3Cl)C[C@@H]2C1 | 11.7%
Cc1nc[nH]c1CN1CCN(C(=O)CN2CCCC2)[C@H]2CS(=O)(=O)C[C@H]21 | 15.6%
Cn1cc(Br)cc(NC(=O)CC2CCC2)c1=O | 103%
O=C1CCC(C(=O)Nc2ccc(=O)n(Cc3ccc(Cl)c(Cl)c3)c2)N1 (configuration not stated) | 95.2%

Structure (SMILES) | Percent Effect
CCS(=O)(=O)N1Cc2c(Cn3ccnc3)nn(C)c2C1 | 11.1%
CC(C)c1nc2cc(NC(=O)Cn3ccc(=O)[nH]c3=O)ccc2o1 | 14%
O=C1CC(c2ccccc2C(F)(F)F)c2sc(N3CCOCC3)nc2N1 (configuration not stated) | 5%
CCCS(=O)(=O)N1C[C@@H](Oc2ncccc2F)[C@H]2OCCC[C@H]21 | 8.22%
COc1ccc(C(NCc2ccc(C#N)cc2)C2CC2)cc1 (configuration not stated) | 29.1%
Cc1cccc(C(=O)N2C[C@@H]3OCCN(CCN4CCCC4)[C@@H]3C2)n1 | 16%
CCCn1nc2c(cc1=O)CN(Cc1nc(C)c3ccccc3n1)CC2 | 27.1%
O=S1(=O)C[C@@H]2[C@H](C1)N(S(=O)(=O)N1CCCC1)CCN2Cc1ccccc1 | 19.2%
COc1cc(F)c(S(=O)(=O)Nc2cnc(O)cc2C)cc1OC | 97.6%
CS(=O)(=O)NCC1CCCN(C(=O)Nc2cccc3ccccc23)C1 (configuration not stated) | 33%
CN1[C@H](CN2CCCC2)C[C@@H]2CN(C(=O)c3ccsc3)CC[C@@H]21 | 0.917%
O=C(c1ccccn1)N1CC[C@H]2C(=O)N(c3ccsc3)CCO[C@H]2C1 | 18%
c1cnn(CCCO[C@@H]2CC[C@H]3[C@H]2OCCN3CC2CCOCC2)c1 | 13.9%
Cc1cc(F)ccc1NC(=O)Cn1cc(C(=O)O)ccc1=O | 21.7%
C[C@H](NS(C)(=O)=O)C(=O)NCc1cc(-c2ccco2)n[nH]1 | 51.4%
Cn1nc2c(cc1=O)CN(CC(=O)Nc1ccc(Cl)cn1)CC2 | 103%
O=C(NCC1CCCO1)c1nc2c(s1)CCCN2Cc1ccccc1 (configuration not stated) | 45.8%
c1cnc(N2C[C@H]3CCN(c4cccnc4)C[C@H]3C2)nc1 | 23.1%
CC(C)Oc1ncccc1CNC(=O)N1CCC1c1ccccc1 (configuration not stated) | 16.8%
Cc1nc(CO[C@H]2CN(Cc3cccs3)[C@@H]3COC[C@H]23)cs1 | 8.06%
